The record followed here is PubChem BioAssay.

Assay [1] is described as follows: Wnt pathway potentiators raising nuclear beta-catenin – imaging, WNT3A-conditioned medium, mouse C2C12, NPC library, primary screen (AID 1117326; in the data active means nuclear beta-catenin stimulation mostly above about 4.2%, no sharp cut-off; inactive means mostly below about 10%). The note with it: stronger effect = higher value.
Assay [2] is described as follows: stimulators of insulin release from INS-1E, primary screen, cell-based, 5 mM glucose, NPC library (AID 1117329;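 active means compound raises insulin release from rat beta cells at 5 mM glucose, no numeric limit stated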). The note with it: rat INS-1E insulin secretion, at 10 µM, stronger effect = higher value.
Assay [3] is described as follows: growth inhibition of GSK3B-pretreated HCT116 cells – cell-based, CellTiter-Glo, 0.2 to 20 µM (AID 1117336;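 active means compounds lowering colon cancer cell viability after pretreatment blocking the GSK3B kinase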). As to conditions: HCT116 viability after GSK3B inhibitor, at 20 µM, stronger effect = higher value. (In general: In ATP-based viability assays light output follows the ATP content of the culture.)
Assay [4] can be described thus: inhibition of endothelial tube formation, primary screen, imaging, VEGF stimulated, CD31 staining, tube area, NPC library (AID 1117340;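 active means compound that reduces growth-factor-driven endothelial tube area in a mixed cell culture, no cutoff stated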). The note with it: VEGF-stimulated ADSC/ECFC co-culture, at 10 µM, stronger effect = higher value.
Assay [5] in a line: GLP1 release stimulators, primary, NCI-H716, NPC library (AID 1117341;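 active means compound raises GLP1 secretion from the human gut endocrine cells, with no numeric limit stated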). The note with it: NCI-H716 cells, at 10 µM, stronger effect = higher value.
Assay [6] is described as follows: HCT116 colon cancer cell growth inhibition, primary screen, CellTiter-Glo luminescence, NPC library (AID 1117342;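 active means compounds that lower survival of HCT116 colon cancer cells in the luminescence readout, no numeric limit stated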). As to conditions: at 20 µM (top of the series).
Assay [7] is described as follows: reduced SW480 viability measured with CellTiter-Glo, NPC library, primary (AID 1117343;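 active means compounds that lower viability of the colon cancer cells in the luminescence readout, with no numeric limit stated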). As to conditions: CellTiter-Glo luminescence; at 20 µM (top of the series).
Assay [8] can be described thus: NPC library primary testing for decreased DLD-1 cell viability via CellTiter-Glo (AID 1117346;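 active means compounds that lower survival of DLD-1 colon cancer cells in the luminescence readout, no cutoff given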). The note with it: DLD-1 viability, CellTiter-Glo luminescence; at 20 µM (top of the series).
In assay [9] the target is 6-phosphogluconate dehydrogenase, decarboxylating (Homo sapiens) (UniProt P52209). Kind of assay: inhibition of human phosphogluconate dehydrogenase – biochemical, recombinant enzyme, NADPH absorbance, primary screen (AID 1159550;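 active means at least 20% inhibition of 6-phosphogluconate dehydrogenase activity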). As to conditions: recombinant 6PGD, NADPH absorbance 341 nm; at 10 µM; stronger effect = higher value.
Assay [10] is described as follows: modulation of C. elegans fzo-1 (AID 1259413; call rule not given here;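 further: fzo-1 mutant C. elegans worms in liquid wells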). As to conditions: C. elegans fzo-1 modulator screen, mean read-out; stronger effect = higher value.
A short description of assay [11]: EMT-state selective cytotoxicity in co-culture – imaging, PC-3E GFP, TEM4-18 mCherry, primary screen (AID 1345086;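 active means compounds killing one labelled cell type while sparing the other, by normalised counts and ratio limits, not self-fluorescent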;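 on all read-outs here: cells exposed to compound for 72 h before imaging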;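 on red/green cell ratio (normalised): normalised mesenchymal count divided by normalised epithelial count so high means epithelial killing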). The note with it: PC-3E GFP / TEM4-18 mCherry co-culture, imaging cell counts, at 1 µM; for red/green cell ratio (normalised): actives lie on both sides, counts scaled to control wells, 1 = unselective.
The nature of assay [12]: MELAS cybrid and Rieske KO viability enhancers – cell-based, MELAS cybrids, Rieske KO mouse fibroblasts, CellTiter-Glo, primary screen (AID 1508586;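 active means mean z-score across replicates of 1.96 or higher in either the MELAS or the Rieske mutant cell line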;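 further: z relative to plate mean and SD of compound and empty wells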). The note with it: low glucose.
The target of assay [13] is NAD(+) hydrolase SARM1 (Homo sapiens) (UniProt Q6SZW1). Kind of assay: blocking NAD cleavage by SARM1 SAM-TIR – cell lysate, NAD-Glo luminescence (AID 1508614;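 active means compound whose remaining NAD level is above about 45 nM, limit read from the data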). As to conditions: SAM-TIR HEK293T lysate NADase, at 1 µM, stronger effect = higher value.
Assay [14] has as its target Mitogen-activated protein kinase 7 (Homo sapiens) (UniProt Q13164). Kind of assay: Gal4-ERK5 driven luciferase induction – cell-based, HTS, primary screen (AID 1508626;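 active means luciferase signal above three times the same-plate solvent-only control wells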;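 further: luciferase driven by Gal4-ERK5 fusion binding five Gal4 sites before minimal TATA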). The note with it: HeLa Gal4-ERK5 transactivation, 18 h, at 5 µM, stronger effect = higher value.
The test system of the next assay is F380Y. Kind of assay: BK channel mutant inhibitors and activators – cell-based, U2OS BacMam, thallium flux, beta subunits, selectivity assay, profiling panel (AID 1259406).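 Further: initial slope of Thallos dye fluorescence rise after thallium is added; log ratio against the mean of 0.3% DMSO vehicle wells on the same plate.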 As to conditions: U2OS BacMam BK variants, at 30 µM.
For the next assay, the system named is F380Y/beta1. The description is as above. The note with it: U2OS BacMam BK variants, at 30 µM.
The test system of the next assay is F380Y/beta2Delta. The description is as above. The note with it: U2OS BacMam BK variants, at 30 µM.
Another assay has as its system F380Y/beta4. The assay is described as above. As to conditions: U2OS BacMam BK variants, at 30 µM.
Assay [15] concerns the target Calcium-activated potassium channel subunit alpha-1 (Homo sapiens) + Leucine-rich repeat-containing protein 26 (Homo sapiens) (UniProt Q12791+Q2I0M4). Described as above. The note with it: U2OS BacMam BK variants, F380Y/Slo1WT/gamma1, at 30 µM.
Setting [16] is: measured here: epithelial PC-3E GFP cell survival.
[17] abbreviates: measured here: mesenchymal TEM4-18 mCherry cell survival.
Where [18] appears, read: MELAS cybrid survival, CellTiter-Glo 48 h, stronger effect = higher value.
The mark [19] stands for this setting: Rieske KO mouse fibroblast survival, CellTiter-Glo 72 h.

Where “and” joins values, the source holds several entries; their conditions need not be identical. Identical values can stand only once. Calls of active or inactive are those of the source.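 How the source made its calls, unless noted: active means thallium flux through the channel raised or lowered by more than 3 SD from vehicle-only wells, actives on both sides; inactive means the rest.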

Sequence of 6-phosphogluconate dehydrogenase, decarboxylating (Homo sapiens) (P52209 whole entry, looked up): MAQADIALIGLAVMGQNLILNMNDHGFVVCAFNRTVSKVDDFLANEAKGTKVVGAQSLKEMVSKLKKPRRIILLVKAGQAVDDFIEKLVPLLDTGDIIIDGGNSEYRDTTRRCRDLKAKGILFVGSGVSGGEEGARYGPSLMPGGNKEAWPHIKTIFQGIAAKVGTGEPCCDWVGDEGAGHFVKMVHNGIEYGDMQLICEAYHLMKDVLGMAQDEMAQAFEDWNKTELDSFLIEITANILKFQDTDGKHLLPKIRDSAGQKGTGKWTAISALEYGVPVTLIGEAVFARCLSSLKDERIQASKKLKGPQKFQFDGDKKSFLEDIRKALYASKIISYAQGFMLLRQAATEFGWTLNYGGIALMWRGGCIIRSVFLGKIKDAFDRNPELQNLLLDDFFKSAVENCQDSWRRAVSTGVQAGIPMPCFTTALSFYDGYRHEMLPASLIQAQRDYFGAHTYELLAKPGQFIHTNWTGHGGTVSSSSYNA
Sequence of NAD(+) hydrolase SARM1 (Homo sapiens) (Q6SZW1 whole entry, looked up, the tested form may be a part): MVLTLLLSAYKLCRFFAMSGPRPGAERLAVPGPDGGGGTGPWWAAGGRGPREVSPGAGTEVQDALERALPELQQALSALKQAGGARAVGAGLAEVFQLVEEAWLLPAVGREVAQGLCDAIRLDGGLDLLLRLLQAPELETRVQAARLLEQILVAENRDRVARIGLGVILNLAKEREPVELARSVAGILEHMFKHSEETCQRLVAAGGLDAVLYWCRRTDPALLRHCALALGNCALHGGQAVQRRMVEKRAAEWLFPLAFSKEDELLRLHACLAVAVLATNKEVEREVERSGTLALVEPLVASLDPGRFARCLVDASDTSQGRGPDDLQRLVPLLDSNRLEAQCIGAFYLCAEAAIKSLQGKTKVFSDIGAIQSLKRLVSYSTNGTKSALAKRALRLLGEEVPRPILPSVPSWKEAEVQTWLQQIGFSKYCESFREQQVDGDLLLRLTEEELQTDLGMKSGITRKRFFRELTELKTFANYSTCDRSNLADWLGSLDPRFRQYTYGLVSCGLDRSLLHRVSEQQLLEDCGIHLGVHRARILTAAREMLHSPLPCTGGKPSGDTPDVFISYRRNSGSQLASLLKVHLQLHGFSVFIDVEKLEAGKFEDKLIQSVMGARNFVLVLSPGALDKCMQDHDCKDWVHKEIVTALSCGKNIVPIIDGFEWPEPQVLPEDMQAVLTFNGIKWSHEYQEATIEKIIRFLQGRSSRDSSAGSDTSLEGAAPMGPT
Sequence of Mitogen-activated protein kinase 7 (Homo sapiens) (Q13164 whole entry, looked up, the tested form may be a part): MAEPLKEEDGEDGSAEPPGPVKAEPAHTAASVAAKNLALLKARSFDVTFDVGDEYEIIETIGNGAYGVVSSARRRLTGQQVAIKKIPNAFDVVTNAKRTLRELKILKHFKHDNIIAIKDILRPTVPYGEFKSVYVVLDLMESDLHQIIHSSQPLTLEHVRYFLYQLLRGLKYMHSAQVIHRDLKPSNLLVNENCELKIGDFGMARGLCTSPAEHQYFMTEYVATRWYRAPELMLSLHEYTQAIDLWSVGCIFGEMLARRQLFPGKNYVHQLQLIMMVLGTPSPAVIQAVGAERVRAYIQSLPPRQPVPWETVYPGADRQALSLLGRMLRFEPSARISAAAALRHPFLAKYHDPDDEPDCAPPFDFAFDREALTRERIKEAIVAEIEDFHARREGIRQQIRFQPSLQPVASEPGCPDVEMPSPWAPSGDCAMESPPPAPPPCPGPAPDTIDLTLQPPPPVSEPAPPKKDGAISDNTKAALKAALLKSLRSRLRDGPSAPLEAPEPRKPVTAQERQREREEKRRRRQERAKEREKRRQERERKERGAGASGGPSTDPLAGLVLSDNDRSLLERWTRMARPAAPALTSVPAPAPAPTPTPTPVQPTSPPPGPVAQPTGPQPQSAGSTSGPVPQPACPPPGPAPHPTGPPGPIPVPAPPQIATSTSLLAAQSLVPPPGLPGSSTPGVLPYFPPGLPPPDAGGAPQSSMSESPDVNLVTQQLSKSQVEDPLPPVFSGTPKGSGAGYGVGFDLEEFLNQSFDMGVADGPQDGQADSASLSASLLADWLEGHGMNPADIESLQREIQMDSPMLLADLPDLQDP
Sequence of Calcium-activated potassium channel subunit alpha-1 (Homo sapiens) + Leucine-rich repeat-containing protein 26 (Homo sapiens) (Q2I0M4 whole entry, looked up, one chain of several): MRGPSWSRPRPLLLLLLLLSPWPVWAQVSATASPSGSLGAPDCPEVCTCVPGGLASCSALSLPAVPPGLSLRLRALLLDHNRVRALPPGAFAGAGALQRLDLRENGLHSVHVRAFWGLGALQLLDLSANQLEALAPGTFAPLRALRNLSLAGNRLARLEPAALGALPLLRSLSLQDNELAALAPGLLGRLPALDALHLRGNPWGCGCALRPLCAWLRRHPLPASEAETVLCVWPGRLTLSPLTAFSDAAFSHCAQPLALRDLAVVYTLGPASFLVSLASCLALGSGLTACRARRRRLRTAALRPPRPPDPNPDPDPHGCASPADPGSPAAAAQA

On to `CCC(C)(C)C(=O)O[C@H]1C[C@@H](C)C=C2C=C[C@H](C)[C@H](CC[C@@H]3C[C@@H](O)CC(=O)O3)[C@H]21`, for which the nuclear beta-catenin stimulation in assay [1] (at 10 µM) is 15.9% (inactive); in assay [1] (stimulation, at 2 µM), 7.6%. For the same compound, the insulin secretion stimulation in assay [2] was 13.1% (inactive). The viability decrease in assay [3] is 95.1% (active). In addition, in assay [4], the tube area decrease was 91% (active). In assay [5], the GLP1 secretion stimulation was 28% (active). Moreover, the inhibition of viability in assay [6] is 86% (active). Further, the viability decrease (inhibition) is 119% (active) in assay [7] and 77.8% (active) in assay [8]. Also, the inhibition – broadly, the relative decrease from the control value, in per cent – in assay [9] is 2.59% (inactive). For the same compound, the mean signal in assay [10] was 230 (inactive). For the same compound, the red/green cell ratio (normalised) in assay [11] was 0.86 (inactive). In addition, the normalised cell number came out at 0.75 in assay [11] (setting [16]) and 0.65 in assay [11] (setting [17]). Further, the z-score in assay [12] (setting [18]) was -2.63 (inactive) and -1.16 (inactive); in assay [12] (setting [19]), -0.283 and -0.755. In addition, in assay [13], the remaining NAD was 10 nM (inactive). Also, in assay [14], the luciferase signal was 220 AU (inactive). Besides, the log fold change Tl+ flux in the assay on F380Y is 0.085 (inactive); in the assay with F380Y/beta1 it was 0.0381 (inactive); in the assay on F380Y/beta2Delta, 0.0908 (active); in the assay with F380Y/beta4 it was -0.0747 (inactive); in [15], 0.0806 (active).
In the case of `Cc1[nH]cnc1C[C@H]1CCc2c(C)c3ccccc3n2C1=O`, the nuclear beta-catenin stimulation is 9.2% (inactive) in assay [1] (at 10 µM) and 0.9% in assay [1] (stimulation, at 2 µM). In addition, in assay [2], the insulin secretion stimulation is -0.4% (inactive). In addition, the viability decrease in assay [3] was 57.2% (active). Besides, in assay [4], the tube area decrease was 55% (active). Moreover, the GLP1 secretion stimulation in [5] was -2.3% (inactive). The inhibition of viability in [6] was 92.8% (active). Further, the viability decrease (inhibition) is 69.2% (active) in assay [7] and 65.3% (active) in assay [8].
As for `Nc1nc2ccccc2n1Cc1ccc(F)cc1`, the nuclear beta-catenin stimulation in [1] (at 10 µM) is 0.8% (inactive); in [1] (stimulation, at 2 µM), -2%. In addition, in assay [2], the insulin secretion stimulation was 0.8% (inactive). Moreover, the viability decrease in assay [3] is 56.4% (active). Also, the tube area decrease in assay [4] was 15.1% (inactive). In addition, the GLP1 secretion stimulation in [5] was -0.6% (inactive). Also, the inhibition of viability in assay [6] is 74.9% (active). The viability decrease (inhibition) in assay [7] was 84% (active); in assay [8] it was 43% (inactive).
With `CN1C(C(=O)Nc2ccccn2)=C(O)c2ccccc2S1(=O)=O`, the nuclear beta-catenin stimulation in assay [1] (at 10 µM) was 6.3% (inactive); in assay [1] (stimulation, at 2 µM), 0.5%. Also, in assay [2], the insulin secretion stimulation is -2.9% (inactive). Besides, the viability decrease in assay [3] is -12.7% (inactive). Further, in assay [4], the tube area decrease is 3.1% (inactive). The GLP1 secretion stimulation in assay [5] was 1.4% (inactive). Further, the inhibition of viability in assay [6] is -10.9% (inactive). Also, the viability decrease (inhibition) in assay [7] is 15.6% (inactive); in assay [8], 12.8% (inactive). For the same compound, in assay [9], the inhibition was 7.63% (inactive). The mean signal in assay [10] is 261 (inactive). For the same compound, in assay [11], the red/green cell ratio (normalised) is 1.3 (inactive). Further, the normalised cell number in assay [11] (setting [16]) came out at 0.96; in [11] (setting [17]), 1.24. The z-score in [12] (setting [18]) was -0.176 (inactive) and -0.255 (inactive) and -0.0452 (inactive); in [12] (setting [19]) it was 0.725 and -0.177 and -0.896. The remaining NAD in assay [13] was 10 nM (inactive). The luciferase signal in assay [14] was 56 AU (inactive). Moreover, the log fold change Tl+ flux is 0.0868 (inactive) with F380Y; 0.0287 (inactive) in the assay on F380Y/beta1; 0.0109 (inactive) with F380Y/beta2Delta; -0.0159 (inactive) in the assay on F380Y/beta4; 0.00877 (inactive) in [15].
With `Cc1noc(NS(=O)(=O)c2ccc(N)cc2)c1C`, the nuclear beta-catenin stimulation in assay [1] (at 10 µM) was 0.8% (inactive); in assay [1] (stimulation, at 2 µM), 0.7%. In addition, the insulin secretion stimulation in [2] was -1.5% (inactive). In addition, the viability decrease in assay [3] was -14.5% (inactive). For the same compound, the tube area decrease in assay [4] was 8.7% (inactive). Further, the GLP1 secretion stimulation in assay [5] was 0.1% (inactive). Besides, the inhibition of viability in assay [6] was 0.13% (inactive). The figures for the viability decrease (inhibition) in [7] and in [8] were -27% (inactive) and -5.7% (inactive), respectively. Further, the inhibition in assay [9] was -15.2% (inactive). Also, the mean signal in assay [10] is 256 (inactive). Moreover, in [11], the red/green cell ratio (normalised) is 1.68 (inactive). Besides, the normalised cell number in assay [11] (setting [16]) came to 0.73; in assay [11] (setting [17]), 1.22. Further, the z-score in assay [12] (setting [18]) was -0.0643 (inactive) and 0.19 (inactive); in [12] (setting [19]), -0.11 and -0.107. Moreover, the remaining NAD in assay [13] is 10 nM (inactive). Moreover, the luciferase signal in assay [14] was 100 AU (inactive). For the same compound, the log fold change Tl+ flux in the assay with F380Y is 0.00425 (inactive); in the assay on F380Y/beta1, -0.0556 (inactive); with F380Y/beta2Delta, 0.028 (inactive); with F380Y/beta4, -0.0245 (inactive); in [15], 0.0135 (inactive).
